Results from PubChem BioAssay (NCI).
Compounds without any hit were thinned out: in the full panel of roughly 83,000, 20% have a hit.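 Each cell line was grown in a 96-well plate and treated with one concentration of compound for 48 hours. Values below 10 were considered active.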 Unmarked numbers belong to inactive results. The source made the active and inactive calls.

The compounds below were run on HL-60(TB) leukemia (assay: NCI-60 one-dose screen, 48 h (100 = growth as untreated, 0 = no growth, -100 = all killed)). Settings: 10 µM unless noted.

| Compound | growth |
| --- | --- |
| c1ccc(-c2oc(-c3ccccc3)c(CN3CCCCC3)c2CN2CCCCC2)cc1 | 27% |
| CN1CC(c2ccccc2)C(C(=O)c2ccc(Br)cc2)C12C(=O)Nc1ccccc12 (stereo not given) | 99.8% |
| COc1ccc(/C(C)=C(\c2ccc(Cl)cc2)c2ccc(OCCN3CCCCC3)cc2)cc1 | 32.8% |
| Fc1ccc(-c2cc(C(Cl)Cl)no2)cc1 | 136% |
| CC1(C)OC2COC3(C(=O)O)OC(C)(C)OC3C2O1 (stereo not given) | 106% |
| CC(=O)Nc1ccc2c(c1)/C(=C\C=C/c1ccc([N+](C)(C)C)cc1)c1ccccc1-2 | 43.7% |
| Cc1cc(=O)[nH]c(=O)n1Cc1cn(-c2c3ccccc3nc3ccccc23)nn1 | 16.3% |
| O=c1oc2c(cc1-c1ccccc1)c(=O)[nH]c1ccccc12 | 98.1% |
| O=C1Nc2ccccc2C12Nc1cc(Cl)ccc1S2 (stereo not given) | 71.6% |
| Cc1ccc(OCCCCCCNCCO)c(C)c1 | -3.98% (active) |
| CCCSc1nc2ccc(C)cc2cc1/C=[N+](\[O-])c1ccccc1 | 14.1% |
| C/C(=N\Nc1cccc(Cl)n1)c1ccccn1 | -9.92% (active) |
| Oc1ccc(Nc2ccccc2)cc1 | 66.5% |
| COc1cc(CNC(=O)CCCC/C=C/C(C)C)ccc1OCc1cn(-c2ccc(C(F)(F)F)cc2)nn1 | 85.3% |
| S=c1[nH]nc(Cn2c3ccccc3c3ccncc32)o1 | 87.6% |
| Nc1c(C(=O)Nc2ccccc2)sc2nc3c(cc12)CCCC3 | 15.5% |
| OC(c1cccc(C(F)(F)F)c1)c1cnccc1NC1CCCCCC1 (stereo not given) | -30.7% (active) |
| CCN1C(=O)N(CC)C2C1NN=c1s/c(=C3\C(=O)Nc4ccccc43)c(=O)n12 (stereo not given) | -25% (active) |
| CC1=CC2c3oc(-c4ccccc4)c(C(=O)c4ccccc4)c3CNC2C=C1 (stereo not given) | 84.3% |
| CCOC(=O)c1cc(C(=O)c2ccc(O)c(O)c2)n2ccc(-c3ccn4c(C(=O)c5ccc(O)c(O)c5)cc(C(=O)OCC)c4c3)cc12 | 73.8% |

| Compound | growth |
| --- | --- |
| COc1ccc(N=C2C(=Nc3ccc(OC)cc3)N(c3ccc(N(C)C)cc3)C(=S)N2c2ccc(OC)cc2)cc1 | 24.6% |
| CC(C)C1=NOC(=O)C1=Cc1cn(-c2ccccc2)nc1-c1ccc(Br)cc1 | -28.8% (active) |
| Nc1c(C(=O)Nc2cccc3c2OCCO3)sc2nc3c(cc12)CN(Cc1ccccc1)CC3 | 19.1% |
| COc1cc(C2C3=C(COC3=O)N(CCO)c3cc4c(cc32)OCCO4)cc(OC)c1O (stereo not given) | -9% (active) |
| C=C1C(=O)O[C@H]2[C@H]1CC/C(COC(=O)/C=C\C(=O)NCc1ccc(Cn3c(=O)sn(CCCI)c3=O)cc1)=C\CC[C@@]1(C)O[C@@H]21 | -36.6% (active) |
| C=CCn1c(C)nc2cc(Nc3nc(N4CCCC4)nc4ccccc34)ccc21 | 88.5% |
| NC(=O)N/N=C/c1ccc(Br)o1 | 95.8% |
| CCOC(=O)c1nn(C2CCCCO2)c2ccc(NC(=O)CSc3nc4ccccc4c(=O)[nH]3)cc12 (stereo not given) | 118% |
| CCNC(=O)Oc1ccc[nH]c1=O | 94.1% |
| COc1ccc(/C=C2\CCCC3=C2N=C2SC(C)=NN2C3c2ccc(OC)c(OC)c2)cc1OC (stereo not given) | -14.5% (active) |
| COc1cc(NCCC2CCCCN2)c2ncccc2c1OC (stereo not given) | 0.805% (active) |
| COc1cc(/C=C\c2cc(OC)c(OC)c(OC)c2)cc(NS(=O)(=O)c2ccc(Cl)cc2)c1OC | -31% (active) |
| COC(=O)[C@]12CC[C@@H](C)[C@H](C)[C@@H]1C1=CC[C@@H]3[C@@]4(C)C[C@@H](OC(=O)/C=C/c5ccccc5)[C@H](O)[C@@](C)(CO)[C@@H]4[C@H](O)C[C@@]3(C)[C@]1(C)CC2 | -20.6% (active) |
| CCc1ccc(-c2ccc(COc3ccc(CC4SC(=O)NC4=O)cc3)cc2)cc1 (stereo not given) | 88.1% |
| O=C1c2ccccc2C(=O)c2c1cc1c(c2[N+](=O)[O-])OCO1 | 7.66% (active) |
| CC(=O)CSC(C)=O | 102% |
| C[C@]12CC[C@@H]3c4cc(OC(F)F)c(OS(N)(=O)=O)cc4CC[C@H]3[C@@H]1CC[C@@H]2O | 1.17% (active) |
| CC(C)C[C@H](NC(=O)Cn1ccc(NCc2ccccc2)cc1=O)B(O)O | 3.72% (active) |
| O=C(C(=O)c1cccnc1)c1cccnc1 | 104% |
| COC(=O)c1c2c(c(C)[n+]([O-])c1C)C(=O)C(NCc1ccc(F)cc1)=CC2=O | -51.5% (active) |
